In PubChem BioAssay (NCATS):
Results filed as inconclusive are left out. Entries that show only a call come without a potency. Active and inactive are the calls of the source. Unless noted, the call rests on the fitted dose curve; in most records, active means well fitted activation curve with a large enough effect; inconclusive means small, poorly fitted or top-dose-only effect; inactive means flat fitted curve, though single readings scatter.

Molecular target: Cellular tumor antigen p53 (Homo sapiens) (UniProt P04637)
Sequence (P04637 whole entry, looked up): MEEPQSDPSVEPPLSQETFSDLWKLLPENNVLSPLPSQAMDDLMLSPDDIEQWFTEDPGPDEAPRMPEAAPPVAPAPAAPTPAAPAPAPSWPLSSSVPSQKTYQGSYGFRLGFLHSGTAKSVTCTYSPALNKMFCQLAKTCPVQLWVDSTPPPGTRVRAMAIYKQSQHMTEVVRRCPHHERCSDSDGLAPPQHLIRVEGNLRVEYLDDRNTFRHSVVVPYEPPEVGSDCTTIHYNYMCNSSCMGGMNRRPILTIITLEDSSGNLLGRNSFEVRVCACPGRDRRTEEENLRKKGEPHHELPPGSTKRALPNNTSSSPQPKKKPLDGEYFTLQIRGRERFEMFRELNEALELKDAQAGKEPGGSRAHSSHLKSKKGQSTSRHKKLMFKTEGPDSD
Assay: Primary qHTS for small molecule compounds that upregulate eGFP-tagged delta133p53alpha (in C-terminal) cells. (AID 2060324)
Details: NCI-H358 delta133p53alpha-eGFP (C-terminal tag), GFP fluorescence imaging, 24 h; series mostly up to 57.5 µM
Summary of the method: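 C-terminal eGFP-tagged delta133p53alpha NCI-H358 line; dox-induced (100 ng/ml, 24 h) then plated without dox; compounds pinned in titration, 24 h 37 °C/5% CO2; PFA fix, Hoechst nuclei; GFP by LSC.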
Potency means the concentration at half of the fitted maximal effect.

Row | SMILES | Potency
1 | CCCCCCCCCCCCCCCCCCOC[C@H](COP(=O)([O-])OCC[N+](C)(C)C)OC | inactive
2 | CC(C)(C)C(=O)Oc1ccc(S(=O)(=O)Nc2ccccc2C(=O)NCC(=O)O)cc1 | inactive
3 | CCCC(=O)NCCc1c2n(c3ccc(OC)cc13)CCCc1ccccc1-2 | inactive
4 | CC(=O)Nc1nnc(S(N)(=O)=O)s1 | inactive
5 | Nc1ccc2c3c(cccc13)C(=O)NC2=O | 30.1 µM (active)
6 | COc1ccc2c(c1)CCC1C2CC[C@@]2(C)C1CC[C@@H]2NCCCCCCN1C(=O)C=CC1=O (stereo not given in full) | inactive
7 | COc1ccc(Cc2nccc3cc(OC)c(OC)cc23)cc1OC | inactive
8 | CC(C)COCC(CN(Cc1ccccc1)c1ccccc1)N1CCCC1 (stereo not given) | inactive
9 | COc1ccc(C2CNC(=O)C2)cc1OC1CCCC1 (stereo not given) | inactive
10 | Cc1cc(C)c(/C=C2\C(=O)Nc3ccccc32)[nH]1 | 30.1 µM (active)
11 | O=C1OC(=O)C2C3CCC(O3)C12 (stereo not given) | inactive
12 | O=c1cc(-c2ccccc2F)[nH]c2cc3c(cc12)OCO3 | inactive
13 | NCCc1cnc[nH]1 | inactive
14 | CC(C)[N+](C)(CCOC(=O)C1c2ccccc2Oc2ccccc21)C(C)C | inactive
15 | N=c1ccn2c(n1)O[C@H]1[C@H](O)[C@@H](CO)O[C@H]12 | inactive
16 | CC(C)c1cccc(C(C)C)c1N1C(=O)c2ccc(O)cc2C1=O | inactive
17 | C/C=C/CC(C)C(O)C1C(=O)NC(CC)C(=O)N(C)CC(=O)N(C)C(CC(C)C)C(=O)NC(C(C)C)C(=O)N(C)C(CC(C)C)C(=O)NC(C)C(=O)NC(C)C(=O)N(C)C(CC(C)C)C(=O)N(C)C(CC(C)C)C(=O)N(C)C(C(C)C)C(=O)N1C (stereo not given) | inactive
18 | O=C1NC(=O)c2cc(Nc3ccccc3)c(Nc3ccccc3)cc21 | 30.1 µM (active)
19 | CCN1/C(=C/C(C)=O)Sc2ccc(OC)cc21 | inactive

Row | SMILES | Potency
20 | CC#CCOC(=O)c1c(C)nc2sc3c(c2c1N)CCC(O)C3 (stereo not given) | inactive
21 | COc1ccc(CCN(C)CCCC(C#N)(c2cc(OC)c(OC)c(OC)c2)C(C)C)cc1OC (stereo not given) | inactive
22 | NOCC(=O)O | inactive
23 | OCC1NCC(O)C(O)C1O (stereo not given) | inactive
24 | CC[N+](C)(C)c1cccc(O)c1 | inactive
25 | CO/N=C(\C(=O)N[C@@H]1C(=O)N2C(C(=O)O)=C(CSc3nc(=O)c(O)nn3C)CSC12)c1csc(N)n1 (stereo not given in full) | inactive
26 | Nc1nc2c(ncn2COCCO)c(=O)[nH]1 | inactive
27 | NS(=O)(=O)c1cc2c(cc1Cl)NCNS2(=O)=O | inactive
28 | O=C(NCCN1CCOCC1)c1ccc(Cl)cc1 | inactive
29 | Cc1ccc(=O)n(-c2ccccc2)c1 | inactive
30 | COc1ccc([C@@H]2Sc3ccccc3N(CCN(C)C)C(=O)[C@@H]2OC(C)=O)cc1 | inactive
31 | O=C(N[C@@H](Cc1ccccc1)C(=O)CCl)OCc1ccccc1 | 12 µM (active)
32 | NC1[C@H]2CN(c3nc4c(cc3F)c(=O)c(C(=O)O)cn4-c3ccc(F)cc3F)C[C@@H]12 (stereo not given in full) | inactive
33 | CN1C2CC(OC(=O)[C@H](CO)c3ccccc3)CC1C1OC12 (stereo not given in full) | inactive
34 | C[C@H](Cc1ccc(O)c(O)c1)[C@@H](C)Cc1ccc(O)c(O)c1 | inactive
35 | CCN(c1nc(N)c(C(=O)N=C(N)N)nc1Cl)C(C)C | inactive
36 | CC1=C(/C=C/C(C)=C/C=C/C(C)=C/C(=O)O)C(C)(C)CCC1 | inactive
37 | CSc1ccc2c(c1)N(CCC1CCCCN1C)c1ccccc1S2 (stereo not given) | inactive

Molecular target: Aldehyde dehydrogenase, mitochondrial (Homo sapiens) (UniProt P05091)
Assay: qHTS for Inhibitors of the Aldehyde Dehydrogenase Family (ALDH2) Validation screens (AID 2061302; active means well fitted inhibition curve with a large enough effect; title and protocol of this record describe different tests)
Details: ALDH inhibition qHTS; series mostly up to 42.6 µM

Row | SMILES | Potency
38 | CCCCCCCCCCCCCCCCCCOC[C@H](COP(=O)([O-])OCC[N+](C)(C)C)OC | inactive
39 | O=c1c(-c2ccc(O)cc2)coc2cc(O[C@@H]3O[C@H](CO)[C@@H](O)[C@H](O)[C@H]3O)cc(O)c12 | inactive
40 | CC(C)(C)C(=O)Oc1ccc(S(=O)(=O)Nc2ccccc2C(=O)NCC(=O)O)cc1 | inactive
41 | CCCC(=O)NCCc1c2n(c3ccc(OC)cc13)CCCc1ccccc1-2 | inactive
42 | CC(=O)Nc1nnc(S(N)(=O)=O)s1 | inactive
43 | Nc1ccc2c3c(cccc13)C(=O)NC2=O | inactive
44 | COc1ccc2c(c1)CCC1C2CC[C@@]2(C)C1CC[C@@H]2NCCCCCCN1C(=O)C=CC1=O (stereo not given in full) | inactive
45 | CC(C)COCC(CN(Cc1ccccc1)c1ccccc1)N1CCCC1 (stereo not given) | inactive
46 | COc1ccc(C2CNC(=O)C2)cc1OC1CCCC1 (stereo not given) | inactive
47 | O=c1c(-c2ccc(O[C@@H]3O[C@H](CO)[C@@H](O)[C@H](O)[C@H]3O)cc2)coc2cc(O)cc(O)c12 | inactive
48 | Cc1cc(C)c(/C=C2\C(=O)Nc3ccccc32)[nH]1 | inactive
49 | O=C1OC(=O)C2C3CCC(O3)C12 (stereo not given) | inactive
50 | NCCc1cnc[nH]1 | inactive
51 | CC(C)[N+](C)(CCOC(=O)C1c2ccccc2Oc2ccccc21)C(C)C | inactive
52 | N=c1ccn2c(n1)O[C@H]1[C@H](O)[C@@H](CO)O[C@H]12 | inactive
53 | CC(C)c1cccc(C(C)C)c1N1C(=O)c2ccc(O)cc2C1=O | inactive
54 | CCN1/C(=C/C(C)=O)Sc2ccc(OC)cc21 | inactive

Row | SMILES | Potency
55 | CC#CCOC(=O)c1c(C)nc2sc3c(c2c1N)CCC(O)C3 (stereo not given) | inactive
56 | COc1ccc(CCN(C)CCCC(C#N)(c2cc(OC)c(OC)c(OC)c2)C(C)C)cc1OC (stereo not given) | inactive
57 | NOCC(=O)O | inactive
58 | OCC1NCC(O)C(O)C1O (stereo not given) | inactive
59 | CC[N+](C)(C)c1cccc(O)c1 | inactive
60 | Nc1nc2c(ncn2COCCO)c(=O)[nH]1 | inactive
61 | NS(=O)(=O)c1cc2c(cc1Cl)NCNS2(=O)=O | inactive
62 | Cc1ccc(/C(=C\CN2CCCC2)c2ccccn2)cc1 | inactive
63 | O=C(NCCN1CCOCC1)c1ccc(Cl)cc1 | inactive
64 | Cc1ccc(=O)n(-c2ccccc2)c1 | inactive
65 | COc1ccc([C@@H]2Sc3ccccc3N(CCN(C)C)C(=O)[C@@H]2OC(C)=O)cc1 | inactive
66 | NC1[C@H]2CN(c3nc4c(cc3F)c(=O)c(C(=O)O)cn4-c3ccc(F)cc3F)C[C@@H]12 (stereo not given in full) | inactive
67 | CN1C2CC(OC(=O)[C@H](CO)c3ccccc3)CC1C1OC12 (stereo not given in full) | inactive
68 | C[C@H](Cc1ccc(O)c(O)c1)[C@@H](C)Cc1ccc(O)c(O)c1 | 15.8 µM (active)
69 | CCN(c1nc(N)c(C(=O)N=C(N)N)nc1Cl)C(C)C | inactive
70 | CSc1ccc2c(c1)N(CCC1CCCCN1C)c1ccccc1S2 (stereo not given) | inactive
